# Test results published in PubChem BioAssay AID1159580 (chemical genetic matrix, 2015).
# Among all 5,500 compounds or so, about 2,000 (36%) were called active. Another 18% or so got no clear call; they are omitted. Some of the results follow. Values without a mark were called inactive. Rule as the data show it: active = normalized growth mostly below about 0.91 (no sharp cut-off); inconclusive = no clear call, values can overlap the other calls; inactive = mostly above about 0.92.
# Test: chemical genetic growth profiling, strain panel (AID 1159580);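 also: tested at 20 µM; growth read once vehicle control cultures reached saturation at 30 °C; 1 = growth at the plate median or of vehicle wells; lower values mean less growth of the strain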
# Settings: growth OD
structure (smiles),measurement,setting,value
O=C(O)CCCOc1ccc(Cl)cc1Cl,normalized growth,"S. cerevisiae deletion strains, locus YJR075W, strain HOC1, stronger effect = lower value",0.999
same,normalized growth,"S. cerevisiae deletion strains, locus YKL009W, strain mrt4, stronger effect = lower value",0.967
same,normalized growth,"S. cerevisiae deletion strains, locus YKL068W, stronger effect = lower value",0.986
same,normalized growth,"S. cerevisiae deletion strains, locus YKL085W, strain MDH1 (second series), stronger effect = lower value",0.984
same,normalized growth,"S. cerevisiae deletion strains, locus YKL085W, strain MDH1, stronger effect = lower value",0.984
same,normalized growth,"S. cerevisiae deletion strains, locus YKL160W, strain elf1, stronger effect = lower value",0.953
same,normalized growth,"S. cerevisiae deletion strains, locus YKL190W, strain CNB1, stronger effect = lower value",0.982
same,normalized growth,"S. cerevisiae deletion strains, locus YKR001C, strain vps1, stronger effect = lower value",0.996
same,normalized growth,"S. cerevisiae deletion strains, locus YKR026C, strain gcn3, stronger effect = lower value",0.926
same,normalized growth,"S. cerevisiae deletion strains, locus YKR091W, strain srl3, stronger effect = lower value",0.955
same,normalized growth,"S. cerevisiae deletion strains, locus YLL001W, strain dnm1, stronger effect = lower value",0.94
same,normalized growth,"S. cerevisiae deletion strains, locus YLL026W, stronger effect = lower value",0.945
same,normalized growth,"S. cerevisiae deletion strains, locus YLL041C, strain sdh2, stronger effect = lower value",0.951
same,normalized growth,"S. cerevisiae deletion strains, locus YLR027C, strain aat2, stronger effect = lower value",0.96
same,normalized growth,"S. cerevisiae deletion strains, locus YLR039C, strain RIC1, stronger effect = lower value",0.965
same,normalized growth,"S. cerevisiae deletion strains, locus YLR058C, strain SHM2, stronger effect = lower value",0.999
same,normalized growth,"S. cerevisiae deletion strains, locus YLR102C, strain apc9, stronger effect = lower value",1.03
same,normalized growth,"S. cerevisiae deletion strains, locus YLR113W, strain HOG1, stronger effect = lower value",0.584 (active)
same,normalized growth,"S. cerevisiae deletion strains, locus YLR221C, strain rsa3, stronger effect = lower value",0.949
same,normalized growth,"S. cerevisiae deletion strains, locus YLR258W, strain gsy2, stronger effect = lower value",0.943
same,normalized growth,"S. cerevisiae deletion strains, locus YLR262C, strain YPT6 (second series), stronger effect = lower value",0.792 (active)
same,normalized growth,"S. cerevisiae deletion strains, locus YLR262C, strain YPT6, stronger effect = lower value",0.976
same,normalized growth,"S. cerevisiae deletion strains, locus YLR268W, strain sec22, stronger effect = lower value",1.02
same,normalized growth,"S. cerevisiae deletion strains, locus YLR320W, strain mms22, stronger effect = lower value",0.955
same,normalized growth,"S. cerevisiae deletion strains, locus YLR330W, strain CHS5, stronger effect = lower value",0.995
same,normalized growth,"S. cerevisiae deletion strains, locus YLR342W, strain FKS1 (second series), stronger effect = lower value",0.997
same,normalized growth,"S. cerevisiae deletion strains, locus YLR342W, strain FKS1, stronger effect = lower value",0.922
same,normalized growth,"S. cerevisiae deletion strains, locus YLR357W, strain rsc2, stronger effect = lower value",0.888
same,normalized growth,"S. cerevisiae deletion strains, locus YLR370C, strain arc18, stronger effect = lower value",0.936
same,normalized growth,"S. cerevisiae deletion strains, locus YLR371W, strain rom2, stronger effect = lower value",1.01
same,normalized growth,"S. cerevisiae deletion strains, locus YLR384C, strain iki3, stronger effect = lower value",0.945
same,normalized growth,"S. cerevisiae deletion strains, locus YLR418C, strain cdc73, stronger effect = lower value",1.03
same,normalized growth,"S. cerevisiae deletion strains, locus YML016C, strain PPZ1, stronger effect = lower value",0.999
same,normalized growth,"S. cerevisiae deletion strains, locus YML032C, strain rad52, stronger effect = lower value",1.01
same,normalized growth,"S. cerevisiae deletion strains, locus YML120C, strain ndi1, stronger effect = lower value",0.958
same,normalized growth,"S. cerevisiae deletion strains, locus YML124C, strain tub3, stronger effect = lower value",1
same,normalized growth,"S. cerevisiae deletion strains, locus YMR058W, strain fet3, stronger effect = lower value",0.947
same,normalized growth,"S. cerevisiae deletion strains, locus YMR078C, strain ctf18, stronger effect = lower value",1.01
same,normalized growth,"S. cerevisiae deletion strains, locus YMR125W, strain sto1, stronger effect = lower value",0.913
same,normalized growth,"S. cerevisiae deletion strains, locus YMR129W, stronger effect = lower value",0.944
same,normalized growth,"S. cerevisiae deletion strains, locus YMR205C, strain PFK2, stronger effect = lower value",0.955
same,normalized growth,"S. cerevisiae deletion strains, locus YMR223W, strain ubp8, stronger effect = lower value",1.01
same,normalized growth,"S. cerevisiae deletion strains, locus YMR231W, strain pep5, stronger effect = lower value",0.92 (active)
same,normalized growth,"S. cerevisiae deletion strains, locus YMR263W, strain SAP30, stronger effect = lower value",0.989
same,normalized growth,"S. cerevisiae deletion strains, locus YMR307W, strain GAS1, stronger effect = lower value",1
same,normalized growth,"S. cerevisiae deletion strains, locus YNL067W, strain RPL9B, stronger effect = lower value",0.997
same,normalized growth,"S. cerevisiae deletion strains, locus YNL071W, strain lat1, stronger effect = lower value",0.935
same,normalized growth,"S. cerevisiae deletion strains, locus YNL128W, strain TEP1, stronger effect = lower value",1.01
same,normalized growth,"S. cerevisiae deletion strains, locus YNL153C, strain GIM3, stronger effect = lower value",0.997
same,normalized growth,"S. cerevisiae deletion strains, locus YNL183C, strain NPR1, stronger effect = lower value",0.731 (active)
same,normalized growth,"S. cerevisiae deletion strains, locus YNL209W, strain ssb2, stronger effect = lower value",0.971
same,normalized growth,"S. cerevisiae deletion strains, locus YNL233W, strain BNI4, stronger effect = lower value",0.971
same,normalized growth,"S. cerevisiae deletion strains, locus YNL248C, strain rpa49, stronger effect = lower value",0.941
same,normalized growth,"S. cerevisiae deletion strains, locus YNL250W, strain rad50, stronger effect = lower value",1
same,normalized growth,"S. cerevisiae deletion strains, locus YNL271C, strain bni1, stronger effect = lower value",0.996
same,normalized growth,"S. cerevisiae deletion strains, locus YNL298W, strain CLA4, stronger effect = lower value",0.976
same,normalized growth,"S. cerevisiae deletion strains, locus YNL307C, strain MCK1, stronger effect = lower value",1.01
same,normalized growth,"S. cerevisiae deletion strains, locus YNL322C, strain KRE1 (second series), stronger effect = lower value",0.882 (active)
same,normalized growth,"S. cerevisiae deletion strains, locus YNL322C, strain KRE1, stronger effect = lower value",0.994
same,normalized growth,"S. cerevisiae deletion strains, locus YNR049C, strain mso1, stronger effect = lower value",0.929
same,normalized growth,"S. cerevisiae deletion strains, locus YNR052C, strain pop2, stronger effect = lower value",1.01
same,normalized growth,"S. cerevisiae deletion strains, locus YOL006C, strain TOP1, stronger effect = lower value",1.04
same,normalized growth,"S. cerevisiae deletion strains, locus YOL012C, strain htz1",1.19
same,normalized growth,"S. cerevisiae deletion strains, locus YOL147C, strain pex11, stronger effect = lower value",1.01
same,normalized growth,"S. cerevisiae deletion strains, locus YOR001W, strain rrp6, stronger effect = lower value",0.953
same,normalized growth,"S. cerevisiae deletion strains, locus YOR061W, strain CKA2, stronger effect = lower value",0.999
same,normalized growth,"S. cerevisiae deletion strains, locus YOR069W, strain VPS5, stronger effect = lower value",1
same,normalized growth,"S. cerevisiae deletion strains, locus YOR070C, strain gyp1, stronger effect = lower value",0.947
same,normalized growth,"S. cerevisiae deletion strains, locus YOR080W, strain dia2, stronger effect = lower value",0.925
same,normalized growth,"S. cerevisiae deletion strains, locus YOR083W, strain WHI5, stronger effect = lower value",0.956
same,normalized growth,"S. cerevisiae deletion strains, locus YOR106W, strain vam3, stronger effect = lower value",0.942
same,normalized growth,"S. cerevisiae deletion strains, locus YOR136W, strain idh2, stronger effect = lower value",1.02
same,normalized growth,"S. cerevisiae deletion strains, locus YOR144C, strain elg1, stronger effect = lower value",1.02
same,normalized growth,"S. cerevisiae deletion strains, locus YOR184W, strain ser1, stronger effect = lower value",1.03
same,normalized growth,"S. cerevisiae deletion strains, locus YOR231W, strain MKK1, stronger effect = lower value",0.796 (active)
same,normalized growth,"S. cerevisiae deletion strains, locus YOR265W, strain rbl2, stronger effect = lower value",0.943
same,normalized growth,"S. cerevisiae deletion strains, locus YOR270C, strain vph1, stronger effect = lower value",0.971
same,normalized growth,"S. cerevisiae deletion strains, locus YOR290C, strain snf2, stronger effect = lower value",0.962
same,normalized growth,"S. cerevisiae deletion strains, locus YOR316C, strain cot1, stronger effect = lower value",1.01
same,normalized growth,"S. cerevisiae deletion strains, locus YPL051W, strain arl3, stronger effect = lower value",0.943
same,normalized growth,"S. cerevisiae deletion strains, locus YPL055C, strain LGE1, stronger effect = lower value",1.01
same,normalized growth,"S. cerevisiae deletion strains, locus YPL078C, strain atp4, stronger effect = lower value",0.93
same,normalized growth,"S. cerevisiae deletion strains, locus YPL106C, strain sse1, stronger effect = lower value",1.03
same,normalized growth,"S. cerevisiae deletion strains, locus YPL240C, strain hsp82, stronger effect = lower value",0.937
same,normalized growth,"S. cerevisiae deletion strains, locus YPL241C, strain CIN2, stronger effect = lower value",1
same,normalized growth,"S. cerevisiae deletion strains, locus YPL256C, strain CLN2, stronger effect = lower value",0.756 (active)
same,normalized growth,"S. cerevisiae deletion strains, locus YPR119W, strain clb2, stronger effect = lower value",1.01
same,normalized growth,"S. cerevisiae deletion strains, locus YPR141C, strain kar3, stronger effect = lower value",1.01
same,normalized growth,"S. cerevisiae deletion strains, locus YPR163C, strain tif3, stronger effect = lower value",1.02
same,normalized growth,"S. cerevisiae deletion strains, locus YPR167C, strain met16, stronger effect = lower value",1.05
same,normalized growth,"S. cerevisiae deletion strains, strain wtn01, stronger effect = lower value",1.01
same,normalized growth,"S. cerevisiae strains, strain wild type, stronger effect = lower value",1
